From PubChem BioAssay come the findings set out here.

Structures are written as SMILES.

What is called inhibition is the relative decrease from the control value, in per cent.

Assay [1] has as its target PEG-3 (UniProt Q6IN02). Description: inhibition of PEG-3 promoter-driven reporter – cell-based, HeLa, luciferase, CREF/GAPDH counter-screen panel, dose response (AID 624167). As to conditions: CREF/GAPDH counter-screens; HeLa PEG-Prom luciferase reporter, overnight, run 1, dose range 1, at 100 µM (top of the series) unless noted. (In general: A counterscreen serves to expose hits that act by an unwanted route or on another target.)

The target in assay [2] is PEG-3 (UniProt Q6IN02). The assay is described as above. As to conditions: CREF/GAPDH counter-screens; HeLa PEG-Prom luciferase reporter, overnight, run 2, dose range 1, at 100 µM (top of the series) unless noted; in the data active = activity above about 50%; inactive = the rest.
Assay [3] deals with Tumor necrosis factor receptor superfamily member 10B (Homo sapiens) (UniProt O14763). Description: viability loss of caspase-8 NB7 cells with TRAIL – with/without TRAIL, luminescence panel, confirmation (AID 651596). The settings on record: NB7 neuroblastoma + caspase-8, TRAIL sensitization, NB7 Caspase-8, with TRAIL, mean of runs, at 10 µM, stronger effect = higher value.
Test in assay [4]: as above
The settings on record: NB7 neuroblastoma + caspase-8, without TRAIL, NB7 Caspase-8, without TRAIL, mean of runs, at 10 µM.

Assay [5] is described as follows: NFkB reporter suppression in cystic fibrosis bronchial cells – cell-based, uHTS hits, panel, cytotoxicity readout, dose response (AID 624344). As to conditions: CF bronchial epithelial cells, PAF-induced NFkB reporter inhibition, with PAF, run 1; at 79 µM (top of the series) unless noted.
Test in assay [6]: as above
The settings on record: CF bronchial epithelial cells, PAF-induced NFkB reporter inhibition, with PAF, run 2; at 79 µM (top of the series) unless noted.

Sequence of Tumor necrosis factor receptor superfamily member 10B (Homo sapiens) (O14763 whole entry, looked up): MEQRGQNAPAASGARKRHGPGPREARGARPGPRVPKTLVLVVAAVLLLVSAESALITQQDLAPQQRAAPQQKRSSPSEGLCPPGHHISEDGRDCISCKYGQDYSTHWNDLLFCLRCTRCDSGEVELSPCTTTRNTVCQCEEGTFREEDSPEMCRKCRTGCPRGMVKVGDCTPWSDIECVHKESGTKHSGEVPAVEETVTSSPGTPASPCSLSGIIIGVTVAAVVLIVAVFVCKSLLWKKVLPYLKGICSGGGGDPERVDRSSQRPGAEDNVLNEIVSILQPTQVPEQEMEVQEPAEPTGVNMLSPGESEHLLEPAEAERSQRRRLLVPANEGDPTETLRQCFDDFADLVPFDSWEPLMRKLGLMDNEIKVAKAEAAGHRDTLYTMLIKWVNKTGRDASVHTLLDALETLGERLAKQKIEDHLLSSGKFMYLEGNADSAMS
Sequence of PEG-3 (Q6IN02 whole entry, looked up): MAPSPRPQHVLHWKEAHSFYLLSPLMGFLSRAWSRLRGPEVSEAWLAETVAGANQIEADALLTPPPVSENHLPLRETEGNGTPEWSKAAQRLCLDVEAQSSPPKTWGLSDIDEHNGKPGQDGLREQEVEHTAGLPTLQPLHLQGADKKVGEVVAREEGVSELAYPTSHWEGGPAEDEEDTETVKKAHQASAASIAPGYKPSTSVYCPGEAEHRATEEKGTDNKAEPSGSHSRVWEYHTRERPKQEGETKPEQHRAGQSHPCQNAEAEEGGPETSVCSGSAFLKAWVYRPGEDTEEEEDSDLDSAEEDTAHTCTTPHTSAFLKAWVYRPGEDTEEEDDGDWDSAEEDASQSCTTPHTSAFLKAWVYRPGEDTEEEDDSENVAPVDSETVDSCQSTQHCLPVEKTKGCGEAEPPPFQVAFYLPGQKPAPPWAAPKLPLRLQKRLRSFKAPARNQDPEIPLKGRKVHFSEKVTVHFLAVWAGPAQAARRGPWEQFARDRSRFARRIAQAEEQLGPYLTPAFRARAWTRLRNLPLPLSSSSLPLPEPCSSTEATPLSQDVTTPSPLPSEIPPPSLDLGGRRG

Consider `CCOc1cccc2sc(N(CCCN(C)C)C(=O)c3ccc(S(=O)(=O)N(C)Cc4ccccc4)cc3)nc12`, for which the inhibition in the assay with PEG-3 [1] was 99.3%; in the assay with PEG-3 [2], 101%. Moreover, the activity in assay [3] was 28.6%; in assay [4] it was -0.65%.
On to `COCCn1c(C)cc(C(=O)COC(=O)c2ccccc2Br)c1C`, for which the inhibition was found to be 95.9% in the assay with PEG-3 [1] and 94.1% with PEG-3 [2]. For the same compound, the results for the activity in assay [3] and in assay [4] were 79.5% and 76.5%, respectively.
In the case of `Cc1cccc(NC(=O)c2cc(-c3ccc(C)s3)nc3ccccc23)n1`, the results for the inhibition in assay [5] and in assay [6] were 98.5% and 95.4%, respectively.
Turning to `COCCn1c(C)cc(C2=NNC(=NC3CC3)SC2)c1C`, the inhibition in the assay with PEG-3 [1] came out at 99.2%; with PEG-3 [2], 101%. In addition, the values for the activity in assay [3] and in assay [4] were 91.5% and 90.3%, respectively.
`N/C(=N\OC(=O)c1ccccc1)C(C(=O)NOC(=O)c1ccccc1)C1CCCCC1` (configuration not stated): the inhibition in the assay with PEG-3 [1] came to 98.8%; with PEG-3 [2], 102%. Also, the activity in assay [3] was 97.6%; in assay [4], 94.9%.
In the case of `CCC(CO)Oc1cc(NCc2ccc(Cl)cc2Cl)c2ncn(C(C)C)c2c1` (configuration not stated), the inhibition in assay [5] amounted to 105%; in assay [6], 109%.
As for `COc1cc(NC(=O)c2c(F)c(F)c(F)c(F)c2F)c(OC)cc1Cl`, the inhibition came to 99.8% in the assay with PEG-3 [1] and 96.5% in the assay with PEG-3 [2]. Moreover, the activity is 85.1% in assay [3] and 64.5% in assay [4].
For `CCn1c(C)cc(C(=O)COC(=O)c2ccccc2[N+](=O)[O-])c1C`, in that order: 99%, 99%, 94.7% and 93.3%.
Turning to `COc1ccc(OC)c(-c2nnc3n2N=C(c2ccc(OC)c(OC4CCOC4)c2)CS3)c1` (configuration not stated), the results for the inhibition in assay [5] and in assay [6] were 103% and 107%, respectively.
As to `N/C(=N\OC(=O)c1ccccc1)C(Cc1ccccc1)C(=O)NOC(=O)c1ccccc1` (configuration not stated), the inhibition was 97.4% in the assay with PEG-3 [1] and 99.1% with PEG-3 [2]. In addition, the figures for the activity in assay [3] and in assay [4] were 98% and 97.8%, respectively.
With `N#CC(C#N)c1ccnc2ccccc12`, the inhibition in assay [5] was 110%; in assay [6], 102%.
As to `CCC(=NCCc1c(C)[nH]c2ccc(C)cc12)C1=C(O)CC(c2ccccc2)CC1=O` (configuration not stated), the inhibition in assay [5] worked out at 82.1%; in assay [6], 92%.
For `Oc1ccc(C[C@H]2CNC(=S)N2CC2CCCN2C[C@H](Cc2ccc(O)cc2)N2C[C@H](Cc3ccc(O)cc3)N(CC3CCCCC3)C2=S)cc1` (some centres not stated), in that order: 101% and 105%.
Consider `COc1cccc(-c2ccc3ncnc(NCc4cccc(C)c4)c3c2)c1`, for which the inhibition in assay [5] stood at 118%; in assay [6] it was 104%.
Regarding `COc1ccc(-c2oc3ccc(-c4ccc(OC)nc4)cc3c2C#CC2(O)CCCCC2)cc1`, the inhibition in assay [5] and in assay [6] was 103% each time.
`Nc1nc(CCl)nc(Nc2cccc3ccccc23)n1`: the values for the inhibition with PEG-3 [1] and with PEG-3 [2] were 102% and 100%, respectively. The activity in assay [3] was 99.8%; in assay [4], 98.7%.
As to `Cc1cc(C)c2sc(N(CCCN(C)C)C(=O)c3ccc(S(=O)(=O)N(C)C4CCCCC4)cc3)nc2c1`, the inhibition is 98.8% with PEG-3 [1] and 101% with PEG-3 [2]. Also, the activity was determined as 17.8% in assay [3] and 4.92% in assay [4].
With `CC1CCCCN1S(=O)(=O)c1ccc(C(=O)N(CCCN(C)C)c2nc3ccc(Br)cc3s2)cc1` (configuration not stated), the inhibition in the assay with PEG-3 [1] and with PEG-3 [2] was 102% each time. Further, the activity in assay [3] was 22.4%; in assay [4] it was 17.7%.
In the case of `Cc1cc(N2C(=O)C(O)=C(C(=O)c3ccc(C)o3)C2c2cccc(Oc3ccccc3)c2)no1` (configuration not stated), the values for the inhibition in assay [5] and in assay [6] were 64% and 82.8%, respectively.
Consider `Cc1ccc(N(Cc2cc(=O)[nH]c3ccccc23)C(=O)CCl)c(C)c1`, for which the inhibition came to 101% with PEG-3 [1] and 99.2% with PEG-3 [2]. Also, the activity in assay [3] is 96.8%; in assay [4], 96.5%.
Turning to `Cc1cnc(C=O)c2cccc([N+](=O)[O-])c12`, the inhibition in assay [5] turned out to be 110%; in assay [6] it was 106%.
For `COC(=O)C1=C(C)N(Cc2ccccc2)C(=NCCc2c[nH]c3ccccc23)N[C@H]1c1cccc(C(F)(F)F)c1`, the inhibition with PEG-3 [1] was determined as 101%; in the assay with PEG-3 [2], 99.9%. For the same compound, the activity in assay [3] turned out to be 17.3%; in assay [4], 44.5%.
For `Cc1ccc2sc(N(CCCN(C)C)C(=O)c3ccc(S(=O)(=O)N(C)Cc4ccccc4)cc3)nc2c1C` the same measures were 102%, 99.1%, 44% and 32.9%.
Regarding `C=C1C(=O)C23C(O)C1CCC2C12COC3(O)C(O)C1C(C)(C)CCC2O` (configuration not stated), the inhibition in assay [5] was found to be 87.7%; in assay [6], 76.9%.
As to `COc1ccc(/C=N/Nc2nc(-c3cccnc3)nc3ccccc23)cc1OC`, the values for the inhibition in assay [5] and in assay [6] were 108% and 96.6%, respectively.
Turning to `CC1(C)Oc2cc3oc(-c4cc(O)cc(O)c4)cc3cc2CC1O` (configuration not stated), the inhibition in the assay with PEG-3 [1] was found to be 93.6%; in the assay with PEG-3 [2] it was 94.6%. In addition, the results for the activity in assay [3] and in assay [4] were 81.8% and 75.9%, respectively.
`CC(=O)NC(CC(C)C)C(=O)NC(Cc1ccccc1)C(=O)CCl` (configuration not stated): the figures for the inhibition in assay [5] and in assay [6] were 97.3% and 104%, respectively.
For the compound `COc1ccc(S(=O)(=O)N(C(C)=O)c2ccc(OC(C)=O)c3ccccc23)cc1[N+](=O)[O-]`, the values for the inhibition in assay [5] and in assay [6] were 59.1% and 99.4% [at 39.5 µM], respectively.
With `O=C(CCl)N1N=C(c2ccco2)CC1c1cccs1` (configuration not stated), the inhibition with PEG-3 [1] was 101%; with PEG-3 [2], 99.3%. Further, the figures for the activity in assay [3] and in assay [4] were 98.5% and 97.8%, respectively.
Turning to `Cc1noc(-c2ccc(Cl)cc2)c1C(=O)O/N=C(\N)c1ccc(C(C)(C)C)cc1`, the inhibition with PEG-3 [1] was determined as 99.2%; with PEG-3 [2] it was 101%. Further, the values for the activity in assay [3] and in assay [4] were 99.3% and 97.5%, respectively.
In the case of `CCCN(CC(=O)Nc1ccccc1C)C(=O)CCl`, the figures for the inhibition with PEG-3 [1] and with PEG-3 [2] were 101% and 98.7%, respectively. Also, the activity came out at 97.8% in assay [3] and 98.2% in assay [4].
Take `Cc1cc(C)c2sc(N(CCCN(C)C)C(=O)c3ccc(S(=O)(=O)N4CCCc5ccccc54)cc3)nc2c1`: the inhibition in the assay with PEG-3 [1] amounted to 97.5%; in the assay with PEG-3 [2] it was 99.2%. The activity in assay [3] was found to be 31.6%; in assay [4] it was 32.4%.
Take `Cc1ccc(-n2nnnc2Sc2ccc(S(=O)(=O)NCCN(C)C)cc2[N+](=O)[O-])cc1`: the inhibition stood at 104% in assay [5] and 114% in assay [6].
